# Data reported in PubChem BioAssay (Tox21).
# Values without a mark were called inactive. Results filed as inconclusive are left out. Where a call stands in place of a potency, no number is given. Calls of active or inactive are those of the source. Unless noted, calls follow the shape of the dose curve; as a rule, active = well fitted curve in the direction sought with a large enough effect in the repeat runs; inconclusive = weak or mixed curves; inactive = no such curve, though single readings can be large; an effect the other way counts as inactive or inconclusive.
# How the values were obtained:
# [1] = qHTS assay to identify small molecule agonists of H2AX - cell viability counter screen (AID 1224847; calls by dose curve;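 also: wild-type CHO-K1 cells; top concentration of the series differs between compounds; nearly all actives have a fitted effect of over 30% in size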)
# Summary of the method: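 CHO-K1 cells plated overnight at 37C, then exposed 3 h at 37C to compounds at 15 concentrations (0.76% DMSO final). Viability by CellTiter-Glo luminescence after 30 min at room temperature.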
# [2] = qHTS RealTime-Glo MT Cell Viability Assay in HepG2 cells - 24 hour (AID 1224867); also: nearly all actives have a fitted effect of over 50% in size
# Summary of the method: (§1)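 Cells + NanoLuc/prosubstrate dispensed (600 cells/well) → 5 h at 37 C/5% CO2 → compounds in DMSO transferred → 40 h incubation at 37 C, luminescence read at 0, 8, 16, 24, 32, 40 h.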
# [3] = qHTS RealTime-Glo MT Cell Viability Assay in HEK293 cells - 32 hour (AID 1224868); also: top concentration of the series differs between compounds; nearly all actives have a fitted effect of over 50% in size
# Summary of the method: (§2)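 Tox21 10K qHTS, HEK293, 600 cells/well, RealTime-Glo reagent co-dispensed with cells; 5 h preincubation, compound by pintool, 37 C, luminescence at 0–40 h.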
# [4] = A CellTox Green Cytotoxicity Assay to monitor cytotoxicity in HEK293 cells - 0 hour (AID 1224869); also: nearly all actives have a fitted effect of over 50% in size
# Summary of the method: (§3)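 HEK293 cells, 600/well, were preincubated 5 hours and then exposed to compounds at 37 C for up to 40 hours. A cell-impermeant cyanine dye staining dead-cell DNA was read by fluorescence at 0, 8, 16, 24, 32 and 40 h time points.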
# [5] = qHTS RealTime-Glo MT Cell Viability Assay in HepG2 cells - 40 hour (AID 1224870); also: nearly all actives have a fitted effect of over 50% in size
# Summary of the method: (§4)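 HepG2 cells mixed with RealTime-Glo MT reagents (NanoLuc plus cell-permeant prosubstrate) were seeded at 600 cells/well, incubated 5 h at 37 C/5% CO2, then pinned with compounds in DMSO; nonlytic luminescence tracked viability during 40 h treatment.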
# [6] = qHTS RealTime-Glo MT Cell Viability Assay in HEK293 cells - 16 hour (AID 1224872)
# Summary of the method: as §2
# [7] = qHTS RealTime-Glo MT Cell Viability Assay in HepG2 cells - 8 hour (AID 1224873); also: nearly all actives have a fitted effect of over 55% in size
# Summary of the method: as §4
# [8] = qHTS RealTime-Glo MT Cell Viability Assay in HEK293 cells - 40 hour (AID 1224874); conditions: RealTime-Glo luminescence; max response: hits give low values; also: nearly all actives have a fitted effect of over 50% in size; also: potency is read from the fitted curve at half-maximal effect
# Summary of the method: (§5)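 600 cells/well were plated with the nonlytic NanoLuc/prosubstrate reagent, pre-incubated 5 h, then given 23 nL of compound in DMSO. Incubation at 37 C for 40 h, with luminescence from viable-cell-reduced substrate read repeatedly from 0 h.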
# [9] = A CellTox Green Cytotoxicity Assay to monitor cytotoxicity in HEK293 cells - 24 hour (AID 1224875); also: nearly all actives have a fitted effect of over 45% in size; also: potency is read from the fitted curve at half-maximal effect; as to activity change: series mostly up to about 77 µM
# Summary of the method: as §3
# [10] = A CellTox Green Cytotoxicity Assay to monitor cytotoxicity in HepG2 cells - 16 hour (AID 1224876); also: nearly all actives have a fitted effect of over 45% in size
# Summary of the method: (§6)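 HepG2 cells, 600/well, preincubated 5 h with CellTox Green dye, then exposed to Tox21 compounds in DMSO at 37 C for up to 40 h. Dead-cell DNA fluorescence read at the indicated time point.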
# [11] = A CellTox Green Cytotoxicity Assay to monitor cytotoxicity in HepG2 cells - 24 hour (AID 1224878); also: nearly all actives have a fitted effect of over 45% in size
# Summary of the method: as §6
# [12] = A CellTox Green Cytotoxicity Assay to monitor cytotoxicity in HepG2 cells - 40 hour (AID 1224879); also: nearly all actives have a fitted effect of over 40% in size
# Summary of the method: as §6
# [13] = qHTS RealTime-Glo MT Cell Viability Assay in HEK293 cells - 0 hour (AID 1224880); also: top concentration of the series differs between compounds; nearly all actives have a fitted effect of over 45% in size
# Summary of the method: as §5
# [14] = A CellTox Green Cytotoxicity Assay to monitor cytotoxicity in HEK293 cells - 32 hour (AID 1224881); also: nearly all actives have a fitted effect of over 40% in size
# Summary of the method: as §3
# [15] = A CellTox Green Cytotoxicity Assay to monitor cytotoxicity in HepG2 cells - 0 hour (AID 1224882); also: nearly all actives have a fitted effect of over 35% in size
# Summary of the method: as §6
# [16] = A CellTox Green Cytotoxicity Assay to monitor cytotoxicity in HepG2 cells - 32 hour (AID 1224883); also: nearly all actives have a fitted effect of over 50% in size
# Summary of the method: as §6
# [17] = A CellTox Green Cytotoxicity Assay to monitor cytotoxicity in HEK293 cells - 40 hour (AID 1224871); also: nearly all actives have a fitted effect of over 45% in size; also: potency is read from the fitted curve at half-maximal effect
# Summary of the method: as §3
# [18] = qHTS RealTime-Glo MT Cell Viability Assay in HepG2 cells - 32 hour (AID 1224877); also: nearly all actives have a fitted effect of over 55% in size
# Summary of the method: as §1
compound,measurement,setting,value
O=C(O)CN(CCCN(CC(=O)O)CC(=O)O)CC(=O)O,"activity change, negative = cytotoxicity",[1],0.112% [at 31.6 µM]
same,"activity change, negative = cytotoxicity",[2],-3.25% [at 15.8 µM]
same,"activity change, negative = cytotoxic",[3],-12.4% [at 15.8 µM]
same,cytotoxicity,[4],-2.37% [at 15.8 µM]
same,"activity change, negative = cytotoxic",[5],22.2% [at 15.8 µM]
same,"activity change, negative = cytotoxicity",[6],-5.66% [at 15.8 µM]
same,"viability change, negative = cytotoxic",[7],-18.6% [at 15.8 µM]
same,max response,[8],-7.68%
same,activity change,[9],"1.78% [at 15.8 µM, hits give high values]"
same,cytotoxicity increase,[10],-15.6% [at 15.8 µM]
same,cytotoxicity,[11],-12.4% [at 15.8 µM]
same,cytotoxicity increase,[12],-13.1% [at 15.8 µM]
same,"activity change, negative = cytotoxicity",[13],-10.1% [at 15.8 µM]
same,cytotoxicity increase,[14],1.94% [at 15.8 µM]
same,cytotoxicity,[15],-9.07% [at 15.8 µM]
same,cytotoxicity increase,[16],-13.5% [at 15.8 µM]
O=C1OC(=O)c2cc(-c3ccc4c(c3)C(=O)OC4=O)ccc21,Potency,[1],inactive
same,Potency,[2],inactive
same,Potency,[3],inactive
same,Potency,[4],inactive
same,Potency,[5],inactive
same,Potency,[17],inactive
same,Potency,[6],inactive
same,Potency,[7],inactive
same,max response,[8],0.595%
same,Potency,[9],inactive
same,Potency,[10],inactive
same,Potency,[11],inactive
same,Potency,[12],inactive
same,Potency,[13],inactive
same,Potency,[14],inactive
same,Potency,[15],inactive
same,Potency,[16],inactive
C=CC(C)(C)O,Potency,[1],inactive
same,Potency,[2],inactive
same,Potency,[4],inactive
same,Potency,[5],inactive
same,Potency,[17],inactive
same,Potency,[6],inactive
same,Potency,[7],inactive
same,max response,[8],6.97%
same,Potency,[9],inactive
same,Potency,[10],inactive
same,Potency,[11],inactive
same,Potency,[12],inactive
same,Potency,[13],inactive
same,Potency,[14],inactive
same,Potency,[16],inactive
CCOc1ccc([N+](=O)[O-])cc1,Potency,[1],inactive
same,Potency,[2],inactive
same,Potency,[4],inactive
same,Potency,[5],inactive
same,Potency,[17],44.3 µM (active)
same,Potency,[7],inactive
same,Potency,[8],49.7 µM (active)
same,Potency,[9],44.3 µM (active)
same,Potency,[18],inactive
same,Potency,[13],inactive
Nc1ccc(Cl)c([N+](=O)[O-])c1,Potency,[1],inactive
same,Potency,[2],inactive
same,Potency,[4],inactive
same,Potency,[5],inactive
same,Potency,[17],inactive
same,Potency,[6],inactive
same,Potency,[7],inactive
same,max response,[8],-19.2%
same,Potency,[9],inactive
same,Potency,[10],inactive
same,Potency,[12],inactive
same,Potency,[13],inactive
same,Potency,[15],inactive
same,Potency,[16],inactive
CCN(CC)c1ccc(C=O)cc1,Potency,[1],inactive
same,Potency,[2],inactive
same,Potency,[4],inactive
same,Potency,[5],inactive
same,Potency,[7],inactive
same,Potency,[9],inactive
same,Potency,[10],inactive
same,Potency,[18],inactive
same,Potency,[11],inactive
same,Potency,[12],inactive
same,Potency,[14],inactive
same,Potency,[15],inactive
same,Potency,[16],inactive
O=C1CCC/C=C\CCCCCCCCCC1,Potency,[1],inactive
same,Potency,[2],inactive
same,Potency,[3],inactive
same,Potency,[4],inactive
same,Potency,[5],inactive
same,Potency,[7],inactive
same,max response,[8],-5.39%
same,Potency,[9],inactive
same,Potency,[10],inactive
same,Potency,[13],inactive
same,Potency,[15],inactive
O=C1OCc2ccccc21,Potency,[1],inactive
same,Potency,[2],inactive
same,Potency,[4],inactive
same,Potency,[5],inactive
same,Potency,[17],inactive
same,Potency,[7],inactive
same,max response,[8],15.2%
same,Potency,[9],inactive
same,Potency,[10],inactive
same,Potency,[11],inactive
same,Potency,[12],inactive
same,Potency,[13],inactive
same,Potency,[15],inactive
same,Potency,[16],inactive
CC1=CC[C@@H](C(C)(C)O)CC1,Potency,[1],inactive
same,Potency,[2],inactive
same,Potency,[3],inactive
same,Potency,[4],inactive
same,Potency,[17],inactive
same,Potency,[6],inactive
same,Potency,[7],inactive
same,max response,[8],4.47%
same,Potency,[9],inactive
same,Potency,[10],inactive
same,Potency,[18],inactive
same,Potency,[12],inactive
same,Potency,[13],inactive
same,Potency,[16],inactive
